Measured values from PubChem BioAssay (Tox21).
Records with an inconclusive call do not appear. Calls of active or inactive are those of the source. Calls come from the whole dose curve; as a rule, active = well fitted curve in the direction sought with a large enough effect in the repeat runs; inconclusive = weak or mixed curves; inactive = no such curve, though single readings can be large; an effect the other way counts as inactive or inconclusive.

Experiments:
[1] = A CellTox Green Cytotoxicity Assay to monitor cytotoxicity in HEK293 cells - 40 hour (AID 1224871); note: nearly all actives have a fitted effect of over 45% in size; note: potency is the fitted concentration of half-maximal effect
Method in brief: (§1)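 Homogeneous no-lysis format: HEK293 cell suspension mixed with CellTox Green reagent, seeded, incubated 5 h at 37 C/5% CO2, then dosed by pintool with compound in DMSO.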

[2] = qHTS RealTime-Glo MT Cell Viability Assay in HEK293 cells - 16 hour (AID 1224872); note: nearly all actives have a fitted effect of over 50% in size; note: potency is the fitted concentration of half-maximal effect
Method in brief: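 Nonlytic real-time viability readout: viable cells convert prosubstrate to NanoLuc substrate, giving luminescence proportional to live cell number. HEK293, 600 cells/well, compound added after 5 h, continuous culture at 37 C.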

[3] = qHTS RealTime-Glo MT Cell Viability Assay in HepG2 cells - 8 hour (AID 1224873); note: nearly all actives have a fitted effect of over 55% in size; note: potency is the fitted concentration of half-maximal effect
Method in brief: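 HepG2 cells mixed with RealTime-Glo MT reagents (NanoLuc plus cell-permeant prosubstrate) were seeded at 600 cells/well, incubated 5 h at 37 C/5% CO2, then pinned with compounds in DMSO; nonlytic luminescence tracked viability during 40 h treatment.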

[4] = qHTS RealTime-Glo MT Cell Viability Assay in HEK293 cells - 40 hour (AID 1224874); settings: RealTime-Glo luminescence; max response: stronger effect = lower value; note: nearly all actives have a fitted effect of over 50% in size; note: potency is the fitted concentration of half-maximal effect
Method in brief: (§2)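 Measured as luminescence from the same continuously cultured HEK293 wells at successive time points (0, 8, 16, 24, 32, 40 h) after compound addition. Reagent present from seeding; dosing at 5 h; incubation 37 C.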

[5] = A CellTox Green Cytotoxicity Assay to monitor cytotoxicity in HEK293 cells - 24 hour (AID 1224875); note: nearly all actives have a fitted effect of over 45% in size; note: potency is the fitted concentration of half-maximal effect
Method in brief: as §1

[6] = A CellTox Green Cytotoxicity Assay to monitor cytotoxicity in HepG2 cells - 16 hour (AID 1224876); note: nearly all actives have a fitted effect of over 45% in size
Method in brief: (§3)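 Fluorescent DNA-binding dye, 600 HepG2 cells/well, 5 h preincubation then compound in DMSO; same plates read at 0–40 h, 37 C.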

[7] = A CellTox Green Cytotoxicity Assay to monitor cytotoxicity in HepG2 cells - 24 hour (AID 1224878); note: nearly all actives have a fitted effect of over 45% in size; note: potency is the fitted concentration of half-maximal effect
Method in brief: as §3

[8] = A CellTox Green Cytotoxicity Assay to monitor cytotoxicity in HepG2 cells - 40 hour (AID 1224879); note: nearly all actives have a fitted effect of over 40% in size; note: potency is the fitted concentration of half-maximal effect
Method in brief: as §3

[9] = qHTS RealTime-Glo MT Cell Viability Assay in HEK293 cells - 0 hour (AID 1224880)
Method in brief: as §2

[10] = qHTS RealTime-Glo MT Cell Viability Assay in HepG2 cells - 32 hour (AID 1224877); note: nearly all actives have a fitted effect of over 55% in size; note: potency is the fitted concentration of half-maximal effect
Method in brief: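 Luminescence read-out: viable HepG2 cells reduce a prosubstrate to a NanoLuc substrate, giving a signal proportional to live cell number. Reads taken at 0, 8, 16, 24, 32 and 40 h of compound exposure at 37 C.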
% is set by controls: 0 for no effect and ±100 for the full control effect.

CCOP(=O)(OCC)Oc1nc(Cl)c(Cl)cc1Cl
inactive: Potency [1] | Potency [2] | Potency [3] | max response [4] -5.34% | Potency [5] | Potency [6] | Potency [7] | Potency [8] | Potency [9]

COc1ccc2[nH]cc(CCN(C(C)C)C(C)C)c2c1
inactive: Potency [1] | Potency [2] | Potency [3] | max response [4] -12% | Potency [5] | Potency [6] | Potency [10] | Potency [7] | Potency [9]

C=CCBr
inactive: Potency [1] | Potency [2] | Potency [3] | max response [4] 0.528% | Potency [5] | Potency [6] | Potency [7] | Potency [8] | Potency [9]

Cc1nn(-c2cc(NS(C)(=O)=O)c(Cl)cc2Cl)c(=O)n1C(F)F
inactive: Potency [1] | Potency [2] | Potency [3] | max response [4] 1.81% | Potency [5] | Potency [6] | Potency [10] | Potency [7] | Potency [8] | Potency [9]

CC(Cc1ccccc1)N(C)Cc1ccco1 (stereo unspecified)
inactive: Potency [1] | Potency [2] | Potency [3] | max response [4] 0.354% | Potency [5] | Potency [6] | Potency [10] | Potency [7] | Potency [8] | Potency [9]

CNC(=O)Oc1cc(C)cc(C(C)C)c1
inactive: Potency [1] | Potency [2] | Potency [3] | max response [4] 5.9% | Potency [5] | Potency [6] | Potency [7] | Potency [8] | Potency [9]

CC(C)=CC1C(C(=O)OC(C#N)c2cccc(Oc3ccccc3)c2)C1(C)C (stereo unspecified)
inactive: Potency [1] | Potency [2] | Potency [3] | max response [4] -3.44% | Potency [5] | Potency [10] | Potency [7] | Potency [8] | Potency [9]

CN1CCc2cc3c(cc2C1O)OCO3 (stereo unspecified)
inactive: Potency [1] | Potency [2] | Potency [3] | max response [4] 1.96% | Potency [5] | Potency [6] | Potency [10] | Potency [7] | Potency [8] | Potency [9]

O=P(Cl)(Cl)Cl
inactive: Potency [1] | Potency [2] | Potency [3] | max response [4] 0.904% | Potency [5] | Potency [6] | Potency [10] | Potency [7] | Potency [8] | Potency [9]

OCC(Br)CBr (stereo unspecified)
inactive: Potency [1] | Potency [2] | Potency [3] | max response [4] -11.1% | Potency [5] | Potency [6] | Potency [10] | Potency [7] | Potency [8] | Potency [9]

CC(=O)O.CC(=O)O.CC(=O)O.CC(=O)O.CC(=O)O.CC(=O)O.CC(=O)O.O.O.[Cr].[Cr].[Cr]
inactive: Potency [1] | Potency [2] | Potency [3] | max response [4] 2.64% | Potency [5] | Potency [10] | Potency [7] | Potency [8] | Potency [9]

O=C(Cl)c1ccccc1F
inactive: Potency [1] | Potency [2] | Potency [3] | max response [4] -0.0017% | Potency [5] | Potency [6] | Potency [10] | Potency [7] | Potency [8] | Potency [9]

O=c1c2ccccc2c(=O)c2c1cc(Cl)c1[nH]c3c([nH]c12)c(Cl)cc1c(=O)c2ccccc2c(=O)c13
inactive: Potency [1] | Potency [2] | Potency [3] | max response [4] 12.8% | Potency [5] | Potency [6] | Potency [7] | Potency [8] | Potency [9]

O=C(O)[C@H](O)[C@@H](O)C(=O)O
inactive: Potency [1] | Potency [2] | Potency [3] | max response [4] 5.57% | Potency [5] | Potency [10] | Potency [7] | Potency [8] | Potency [9]

O=C(O)CCCCCCNC1c2ccccc2CCc2ccccc21
inactive: Potency [1] | Potency [2] | Potency [3] | max response [4] 11.4% | Potency [5] | Potency [6] | Potency [7] | Potency [8] | Potency [9]

O=S(=O)(O)F
inactive: Potency [1] | Potency [2] | Potency [3] | max response [4] 6.96% | Potency [5] | Potency [6] | Potency [7] | Potency [8] | Potency [9]

C=CC(=O)[O][Sn]([CH2]CCC)([CH2]CCC)[CH2]CCC
active: Potency [1] 871 nM | Potency [2] 549 nM | Potency [3] 977 nM | Potency [4] 389 nM | Potency [5] 7760 nM | Potency [10] 389 nM | Potency [7] 692 nM | Potency [8] 549 nM

O=[N+]([O-])c1cccc2cccc([N+](=O)[O-])c12
inactive: Potency [1] | Potency [2] | Potency [3] | max response [4] -12.3% | Potency [5] | Potency [10] | Potency [7] | Potency [8] | Potency [9]

O=[N+]([O-])c1ccc(Cl)c(Cl)c1Cl
active: Potency [1] 34200 nM | Potency [5] 24200 nM
inactive: Potency [2] | Potency [3] | max response [4] -8.94% | Potency [6] | Potency [10] | Potency [7] | Potency [8] | Potency [9]

CNC(=O)CSP(=O)(OC)OC
inactive: Potency [1] | Potency [2] | Potency [3] | max response [4] 5.27% | Potency [5] | Potency [6] | Potency [10] | Potency [7] | Potency [8] | Potency [9]

NC(=O)C(Cl)Cl
inactive: Potency [1] | Potency [2] | Potency [3] | max response [4] 3.34% | Potency [5] | Potency [6] | Potency [7] | Potency [8] | Potency [9]
